Laboratory results as given in PubChem BioAssay AID485364 (National Center for Advancing Translational Sciences (NCATS), 2010).
In all, about 360,000 compounds went through this assay and about 11,000 (3.1%) were called active. Inconclusive results (about 4%) are left out. Calls follow the shape of the dose curve; as a rule, active = well fitted inhibition curve with a large enough effect; inconclusive = small, poorly fitted or top-dose-only effect; inactive = no such curve, though single readings can be large or run the other way. For the sample, actives were picked, then their nearest neighbours and some compounds at random.

target: Schistosoma mansoni thioredoxin glutathione reductase (TGR) (UniProt Q962Y6); assay: qHTS Assay for the Inhibitors of Schistosoma Mansoni Peroxiredoxins; conditions: purified TGR, DTNB reduction, TNB absorbance 405 nm; series mostly up to 114 µM; activity change, negative = inhibition: at the top concentration; also: nearly all actives have a fitted effect of over 60% in size
Description: Schistosomiasis is a major neglected tropical disease that currently affects over 200 million. It is caused by different species of flatworms, such as Schistosoma mansoni. Over the last century, drugs to treat the disease have evolved from potassium antimonyl tartrate, artemisinin, oxamniquine, to praziquantel, with praziquantel remaining the universally-used single drug of choice over the past three decades. However, transmission rates have changed little with praziquantel, and there is evidence for the development of drug resistant parasites. Because there is currently no suitable alternative therapy available, there is an urgent need to identify new targets and drugs for schistosomiasis treatment. Thioredoxin glutathione reductase (TGR), one uniquely positioned S. mansoni enzyme, has been identified as a major component of the worms' distinct and compressed antioxidant "firewall". TGR is a multifunctional enzyme that catalyzes the interconversion between reduced and oxidized forms of both glutathione (GSH) and thioredoxins, thus making it an attractive new antiparasitic target. Recently, a quantitative high-throughput screen of the NIH Molecular Libraries Small Molecule Repository (MLSMR, ~71K at the time of the screen in 2007) was performed using an assay that targeted both TGR and peroxiredoxin2 (Prx2, an H2O2-reducing enzymatic component of the S. mansoni redox "firewall") by following the decrease of NADPH fluorescence. […] Additional mechanistic link between exogenous NO donation and parasitic injury for the oxadiazole-2-oxide class of compounds was also expanded and better defined. Although the screen addressed both TGR and Prx2, the assay required post-screen target deconvolution for further characterization of the actives. In addition, the fluorescence assay was also subject to fluorescence interference from compound library members. We have developed a 1536-well-based kinetic HTS assay to address TGR alone. The assay followed the reduction of 5, 5'-dithiobis (2-nitrobenzoic acid) (DTNB) (Ellman's reagent) by NADPH and measured the increase in absorbance at 412 nm of the reaction product, TNB. […] This assay format can be used to screen the current MLSMR collection (with >300K compounds available) to find novel TGR inhibitors. Furoxan is a good choice to serve as a positive control in the primary HTS assay.
Three microliters of reagents (100 uM NADPH and 20 nM TGR or 100 uM NADPH as no-enzyme control) were dispensed into 1,536-well black clear-bottomed plates. Compounds (23 nL) were transferred via Kalypsys pin tool equipped with 1536-pin array (10 nL slotted pins, V&P Scientific, San Diego, CA). The plates were then be incubated for 15 min at room temperature, and 1 uL aliquot of 500 uM NADPH were added, immediately followed by a 1 uL aliquot of 15 mM DTNB to start the reaction. The plate was transferred to a ViewLux high-throughput CCD imager (Perkin-Elmer, Wellesley, MA) where kinetic measurements of the TNB absorbance were acquired using a 405 excitation filter. Throughout the screen, reagent bottles and all liquid lines were made light-tight to minimize reagent degradation. All screening operations were performed on a fully integrated robotic system (Kalypsys, San Diego, CA) containing one RX-130 and two RX-90 anthropomorphic robotic arms (Staubli, Duncan, SC). Library plates were screened starting from the lowest and proceeding to the highest concentration, and a "double-dipping" step of the highest concentration was required to access higher concentrations of compounds. Vehicle-only plates, with DMSO being pin-transferred to the entire column 5-48 compound area, were inserted uniformly at the beginning and the end of each library in order to monitor for and record any shifts in the background, which can be affected by reagent dispensers or loss in enzyme activity overtime. […]
% is scaled to controls: 0 for no effect and ±100 for the full control effect; potency is read from the fitted curve at half-maximal effect.

Row | Compound | activity change, negative = inhibition | Potency
1 | COc1cc(-c2nc(S(=O)(=O)c3ccc(Cl)cc3)c(N(C)C)o2)cc(OC)c1OC |  | 25.1 µM (active)
2 | COc1ccc(OC)c(NC(=S)N2CCc3ccccc3C2)c1 | 9.21% (inactive) | 
3 | Oc1ccc(N=Cc2c(O)ccc3ccccc23)cc1 |  | 28.2 µM (active)
4 | COc1ccc(N2CCN(C3CC(=O)N(c4ccc5c(c4)OCCO5)C3=O)CC2)cc1 (stereo not given) | 15.7% (inactive) | 
5 | CC(C)Oc1ccc(CNC(=O)C2CCN(c3nc4ccccc4n(C)c3=O)CC2)cc1 | 1.86% (inactive) | 
6 | O=C(/C=C\NCC(=O)c1ccccc1)c1ccccc1 |  | 28.2 µM (active)
7 | Cc1cccc(NC(=O)CSc2ncc(-c3ccccc3)[nH]2)c1C | 7.09% (inactive) | 
8 | COc1ccc(NC(=O)COc2ccc(C(=O)OCC(=O)N(C)C3CCS(=O)(=O)C3)cc2OC)cc1 (stereo not given) | -3.82% (inactive) | 
9 | CCN(CC(=O)NCc1ccco1)S(=O)(=O)c1ccc(F)cc1 | -8.46% (inactive) | 
10 | O=C(Nc1nonc1-c1ccc(Cl)cc1)c1ccco1 | 5.07% (inactive) | 
11 | Cc1ccc(Cl)cc1NC(=O)C(C)n1nnc2sc(-c3ccccc3)cc2c1=O (stereo not given) | -5.46% (inactive) | 
12 | COc1ccc(-c2csc(NC3OC(=O)c4ccccc43)n2)cc1 (stereo not given) |  | 5.62 µM (active)
13 | COc1cccc(-n2ccn(CC(=O)NCc3ccc(C)cc3)c(=O)c2=O)c1 | 3.55% (inactive) | 
14 | Cc1cc([N+](=O)[O-])ccc1NCc1cccc([N+](=O)[O-])c1 | -14% (inactive) | 
15 | N#Cc1ccccc1S(=O)(=O)N1CCN(Cc2c(O)ccc3ccccc23)CC1 |  | 0.891 µM (active)
16 | O=C(CC(c1cccs1)N1Cc2ccccc2C1=O)Nc1ccc(F)c(F)c1 (stereo not given) | 11.1% (inactive) | 
17 | CC(=O)N1CCN(CCN=CC2=C(O)CC(C)(C)CC2=O)CC1 |  | 28.2 µM (active)
18 | COc1ccc(CCN2C(=O)CC(N3CCC(C(N)=O)CC3)C2=O)cc1OC (stereo not given) |  | 3.16 µM (active)
19 | Cc1nc2ccc(S(=O)(=O)N(CC(=O)Nc3ccc(F)cc3)Cc3ccccc3)cc2s1 | 7.38% (inactive) | 
20 | O=C(COc1ccc(Cl)cc1)Nc1ccc2c(c1)OCO2 | 0.171% (inactive) | 
21 | CC(C)CN1CCNC(=O)C1CC(=O)N(C)CC1CCOCC1 (stereo not given) | -22.3% [at 57.1 µM] (inactive) | 
22 | Cc1ccccc1Nc1nn2c(=O)c3ccc(C(=O)NCCc4ccc(Cl)cc4)cc3nc2s1 | -12.3% (inactive) | 
23 | O=C(Nc1nc(-c2ccco2)c(-c2ccco2)s1)c1ccco1 |  | 7.94 µM (active)
24 | Cc1ccc(CNC(=O)CCC(=O)N2Cc3ccccc3Oc3ncccc32)cc1 | -1.02% (inactive) | 
25 | CCn1cc(C(=O)NCc2ccc(C)cc2)c(=O)c2cc(S(=O)(=O)N3CCc4ccccc4C3)ccc21 | 12.2% (inactive) | 

Row | Compound | activity change, negative = inhibition | Potency
26 | O=C(C1CC(=O)N(c2ccc(F)cc2)C1)N1CCN(c2ccccc2)CC1 (stereo not given) | -41.2% (inactive) | 
27 | CCc1ccccc1N1C(=O)CN(S(=O)(=O)CC)CC1(C)C(=O)NC1CCCCC1 (stereo not given) | -8.36% (inactive) | 
28 | Cc1cccc(Nc2cc(C)nc(-n3nc(C)cc3C)n2)c1 | 2.04% (inactive) | 
29 | O=C1CC(N2CCN(c3ccc(F)cc3)CC2)C(=O)N1c1ccccc1 (stereo not given) |  | 50.1 µM (active)
30 | Cc1ccc(-n2c(SCC(=O)c3ccccc3)nc3c([nH]c4ccccc43)c2=O)cc1 | 6.85% (inactive) | 
31 | COc1ccc(-c2nn3c(-c4ccc(OC)cc4)nnc3c3ccccc23)cc1 | 8.01% (inactive) | 
32 | O=C(O)CCCn1c(=O)c2cccn2c2ccc(F)cc21 | -2.82% (inactive) | 
33 | COc1cccc(CSc2nc3nc(C)cc(C)n3n2)c1 | 5.94% (inactive) | 
34 | COc1cccc(C(c2c(O)cc(C)n(Cc3ccco3)c2=O)N2CCN(c3ccccc3)CC2)c1 (stereo not given) |  | 3.16 µM (active)
35 | Cc1c(C(=O)N(C)C)sc2c1c(=O)n(-c1ccc(F)cc1)c(=O)n2CC(=O)N(C)c1ccccc1 | 9.3% (inactive) | 
36 | COc1ccccc1OCCNC(=O)c1cc([N+](=O)[O-])cc([N+](=O)[O-])c1 | -14.8% (inactive) | 
37 | COc1ccc(CNC(=O)COCc2cc(-c3cccs3)on2)cc1OC | 8.12% (inactive) | 
38 | CC(C)S(=O)(=O)c1oc(-c2ccc(F)cc2)nc1S(=O)(=O)c1ccc(F)cc1 |  | 2.24 µM (active)
39 | N#Cc1nc(/C=C/c2ccc(F)cc2)oc1NCc1ccc(F)cc1 | 0.688% (inactive) | 
40 | COc1ccc(C2NC(=O)c3ccccc3N2)cc1 (stereo not given) | 10.4% (inactive) | 
41 | COc1ccccc1C(CNC(=O)c1cccc(NS(=O)(=O)c2ccc(Br)cc2)c1)N(C)C (stereo not given) | -18.1% (inactive) | 
42 | O=C(/C=C/c1ccc(Cl)cc1Cl)c1cccnc1 |  | 8.91 µM (active)
43 | O=C1[C@@H]2C(c3cccnc3)=NO[C@@H]2C(=O)N1c1ccc(Cl)cc1Cl |  | 8.91 µM (active)
44 | CCOc1cc(NS(=O)(=O)c2ccc(OC)cc2)c(OCC)cc1NC(C)=O | 0% (inactive) | 
45 | COc1ccc(-c2cc(C(F)(F)F)n3nc(-c4ccccc4)cc3n2)cc1OC | 1.04% (inactive) | 
46 | O=C(c1ccc(Br)cc1)N(Cc1cccs1)c1ccc(F)cc1 | -2.63% (inactive) | 
47 | Cc1c(Cl)cccc1NC(=O)c1noc2c1CCCC2 | 3.49% (inactive) | 
48 | CCOc1cc(C(=O)Nc2nnc3n2CCS3)cc(OCC)c1OCC | 8.04% (inactive) | 
49 | CSc1ncccc1C(=O)Nc1ccc(C)cn1 | 3.44% (inactive) | 
50 | Cc1cc(/C=C2\SC(=Nc3ccc(N4CCOCC4)cc3)N(C)C2=O)c(C)n1-c1cccnc1 | -22.7% (inactive) | 
